Test results as given in PubChem BioAssay AID1347075 (National Center for Advancing Translational Sciences (NCATS), 2019).
About 5,500 (1.4%) of roughly 400,000 compounds were called active. Roughly 9% stayed inconclusive and do not appear here. This is one part of a sample in which actives are shown more often than they occur. Unmarked numbers belong to inactive results. Calls follow the shape of the dose curve; as a rule, active = well fitted cell-killing curve with a large enough effect; inconclusive = small, poorly fitted or top-dose-only effect, or effect the other way; inactive = flat fitted curve, though single readings scatter.

Assay: qHTS assay for MDR1-selective chemotherapeutics: Primary screen using the parental adenocarcinoma cell KB-3-1; also: nearly all actives have a fitted effect of over 60% in size
Details: KB-3-1 viability, CellTiter-Glo ATP luminescence, 72 h; series mostly up to 46.1 µM; activity change, negative = cytotoxic: at the top concentration
Outline: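 Screening of KB-3-1 cells (DMEM, 10% FBS, phenol-red free) ran from lowest to highest compound concentration; after 72 h at 37 °C viability was read luminescently and curves fitted.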
% is scaled to controls: 0 for no effect and ±100 for the full control effect; potency is read from the fitted curve at half-maximal effect.

SMILES | activity change, negative = cytotoxic [%] | Potency
COc1ccc(CNC(=O)c2ccc3c(c2)nc2n3CCOC2)c(OC)c1 | 8.73 | –
CCc1nc2onc(C)c2c(=O)n1CC(=O)O | -2.75 | –
CCOC(=O)c1cc2c(=O)n3ccccc3nc2n(CC2CCCO2)c1=NC(=O)c1ccccc1Br (centres undefined) | 8.06 | –
Cc1cc2ccccc2n1CCNC(=O)c1ccc(F)cc1 | -0.098 | –
CSc1nnc(NC(=O)c2nc(S(=O)(=O)Cc3ccc(C)cc3)ncc2Cl)s1 | – | 16.4 µM (active)
O=C(N/N=C/c1ccc(Cl)c(Cl)c1)c1ccc2nc[nH]c2c1 | – | 18.4 µM (active)
COc1cc(NC(=O)c2ccccc2)c(OC)cc1NC(=O)Cc1ccccc1 | 5.6 | –
CCc1cccc(NC(=O)CN(C)S(=O)(=O)c2ccc3[nH]c4c(c3c2)CCCC4)c1 | -20.9 | –
Cn1c(=O)c2c(ncn2CC(=O)Nc2cccc(C(F)(F)F)c2)n(C)c1=O | -2.81 | –
CCCC1=Nc2cc(C(=O)NCc3ccco3)ccc2Sc2ccccc21 | – | 5.8 µM (active)
CCOc1ccc(N(CC(=O)OC)S(=O)(=O)c2c(C)noc2C)cc1 | 7.88 | –
COc1ccccc1NC(=O)C1=C(C)Nc2nc(SCC(=O)c3ccc(C)cc3)nn2C1c1ccccc1C (centres undefined) | 19.5 | –
COc1ccc(-c2cc(NC=O)c3ncc(-c4cccc(C(=O)N(C)C)c4)n3c2)c(OC)c1 | -0.891 | –
CCN1CCN(C(c2ccc(C)cc2)c2c(O)cc(C)n(Cc3ccco3)c2=O)CC1 (centres undefined) | 6.42 | –
COC(=O)c1ccc(NC(=O)c2cnn(-c3ccc(Cl)cc3)c2C2CCN(C(=O)OC(C)(C)C)CC2)cc1 | 5.93 | –
CCn1c(=O)c(=O)n(CC)c2cc(S(=O)(=O)N3CCc4ccccc43)ccc21 | – | 20.6 µM (active)
CCSc1ncc(Cl)c(C(=O)Nc2c(C(=O)c3ccccc3)oc3ccccc23)n1 | 1.5 | –
O=C(Nc1ccccc1Cl)N1CCC(CN2CCCCC2)CC1 | -2.06 | –
O=C(Nc1cc(S(=O)(=O)N2CCCCC2)ccc1Cl)C1COc2ccccc2O1 (centres undefined) | -5.56 | –
Cc1ccc2c(c1)-c1c(cnn1CC(=O)Nc1ccccc1C#N)CO2 | -1.57 | –
Cc1ccc(Nc2ccc3cc(S(=O)(=O)N4CCCCC4)ccc3n2)cc1F | 1.58 | –
CCCCC(=O)NC(c1ccc(OC)c(OC)c1)c1ccc2cccnc2c1O (centres undefined) | – | 5.8 µM (active)

SMILES | activity change, negative = cytotoxic [%] | Potency
Cc1[nH]c2ccc(C(=O)N3CCN(C)CC3)cc2c1C | 2.76 | –
Cc1cccc2c1-c1sc(C(=O)Nc3ccc(F)cc3F)cc1CO2 | -20.5 | –
CCOc1ccc(N=C2NC(=O)S/C2=C\c2ccc(O)cc2)cc1 | -1.86 | –
CC(=O)c1cc(NC(=O)c2ccccc2)c(=O)oc1/C=C/N(C)C | 15.8 | –
Cc1cc(-c2ccc(S(=O)(=O)N3CCc4ccccc4C3)s2)on1 | 5.38 | –
CC12CCC(C(=O)N(NC(=O)c3ccccc3O)C1=O)C2(C)C (centres undefined) | – | 16.4 µM (active)
CCOc1ccccc1NC(=O)Cn1nnc(C(=O)Nc2ccc(C)c(C)c2)c1N | 0.046 | –
COc1ccc(-n2c(SCC(=O)Nc3ccc(Cl)c(C)c3)nc3n[nH]c(C)c3c2=N)cc1 | -0.218 | –
N#Cc1nc(NCc2ccc(Cl)c(Cl)c2)c2ncn(CCCO)c2n1 | 0 | –
COc1ccc(-c2nc3c(s2)CCc2onc(-c4ccc(Br)cc4)c2-3)cc1 | 0 | –
C=CCn1c(CC(=O)Nc2cccc(OC)c2)nnc1SCC(=O)NC1CCCCC1 | 19 | –
CCOC(=O)c1ccc(NC(=O)Cn2c(=O)cc(C)c3c(C)nn(-c4cccc(F)c4)c32)cc1 | 0.642 | –
O=C1CCCc2c1[nH]c1ccc(Br)cc21 | – | 0.651 µM (active)
O=C(Nc1ccccc1Cl)/C(Cl)=C(\Cl)S(=O)c1ccccc1 (centres undefined) | – | 6.51 µM (active)
CCc1ccccc1OCCSc1nc(-c2cccs2)nc2cc(=O)[nH]n12 | -16.6 | –
O=[N+]([O-])c1ccc(C=Nc2ccc(Cl)cc2Cl)s1 | – | 16.4 µM (active)
COc1ccc(S(=O)(=O)NCc2cccn2Cc2cccc(C)c2)cc1 | 1.09 | –
Cc1ccc(Cl)cc1NC(=O)CSc1nccn1C | -6.62 | –
CCn1cc(C(=O)NCc2ccccc2)c(=O)c2cc(S(=O)(=O)N3CCCCC3)ccc21 | 16.8 | –
Cc1ccc(-c2nnc3ccc(SCC(N)=O)nn23)cc1 | -10.6 | –
COc1ccc(/C=C(\C#N)c2c[nH]c3ccccc23)cc1 | – | 1.64 µM (active)
Cc1ccc(C)c(Cn2c(C)c(CNCc3ccc(F)cc3)c(C(=O)O)c2C)c1 | 5.57 | –

SMILES | activity change, negative = cytotoxic [%] | Potency
CC(=O)c1sc(N2C(=O)c3oc4ccccc4c(=O)c3C2c2ccc(C)cc2)nc1C (centres undefined) | -14.2 | –
COc1ccc(C2c3c(oc4ccccc4c3=O)C(=O)N2Cc2ccc3c(c2)OCO3)cc1 (centres undefined) | -6.25 | –
COC(=O)c1sc2ncccc2c1-n1c(C)ccc1C | 20.6 | –
CCOc1ccc(NC(=O)c2cn(C3CCCCC3)c(=O)c3c2c2ccccc2n3C)cc1 | -1.1 | –
COc1ccc2c(CC(=O)N3CCc4cc(OC)c(OC)cc4C3)coc2c1 | -1.95 | –
CCOc1cc(-c2nnc(SCC(=O)NC3CCCC3)nc2-c2ccc(OC)c(OCC)c2)ccc1OC | -2.41 | –
COc1ccc(/C=C2/CCCc3ccccc3C2=O)cc1 | – | 0.651 µM (active)
CNc1cncc(-c2cccc(C(=O)N3CCOCC3)c2)n1 | 0 | –
COc1cc(C(=O)NCc2ccncc2)cc(Br)c1OCc1ccccc1 | -18.9 | –
CCCOc1cccc(C(=O)Nc2cccc(NC(=O)c3ccc(C(C)(C)C)cc3)c2)c1 | 7.31 | –
Fc1ccc2nc(-c3ccccc3)nc(SCc3nnc(-c4ccccc4)o3)c2c1 | 15.5 | –
COc1ccccc1N1CCN(C(=O)c2cn(-c3ccccc3)nc2-c2cccnc2)CC1 | -3.96 | –
Cc1oc2ncnc(N3CCCCC3)c2c1C(=O)N1CCN(c2cccc(Cl)c2)CC1 | -8.44 | –
Cc1ccc(CN2CCC(CNC(=O)c3cnn(-c4ccccc4Cl)c3C3CCN(C(=O)OC(C)(C)C)CC3)CC2)cc1 | -10 | –
Brc1ccccc1/C=N/Nc1nc2ccccc2o1 | -9.64 | –
Cc1cccc(N2CCN(C(=O)c3ccc4c(c3)CCN4S(=O)(=O)c3ccccc3)CC2)c1C | – | 23.1 µM (active)
O=C(NCC(c1ccco1)S(=O)(=O)c1cccs1)c1ccc(F)cc1 (centres undefined) | 8.37 | –
COC(=O)C1C(=O)NCC1c1ccc(C)cc1 (centres undefined) | 16.2 | –
COc1ccccc1OCCCn1c(-c2ccc(Cl)cc2)nc2ccccc2c1=O | 1.77 | –
O=C1CCC[C@@H]2C[C@@]3(C[C@@H]4CCN1[C@H]24)Nc1ccccc1NC3=NCc1ccccc1 | 6.89 | –
